# The source made the active and inactive calls.
# Legend:
# Albumin (Bos taurus) = Albumin (Bos taurus) (UniProt P02769); assay: compounds binding labelled BSA control protein – biochemical, small-molecule microarray, Alexa647 label, 635/667 nm fluorescence, artefact control for SMM control protein annotation, profiling panel (AID 1118); conditions: BSA-A647 binding, fluorescence 635 nm, higher = more signal;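 note: score merges 667 nm emission intensity and signal-to-noise per printed compound spot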
# [1] = probe aXIP binding to arrayed compounds – biochemical, NeuroSMM set, 635/667 nm fluorescence, primary screen (AID 1119); conditions: small-molecule microarray, higher = more signal, called active from +8 up or from −8 down;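 note: probe is the protein aXip251-270 applied at 1 µg/mL to compound-printed slides; binding of probe to printed compounds measured as 667 nm fluorescence plus signal to noise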
# [2] = probe aNOTCH3 binding on compound microarray – biochemical, small-molecule microarray, 635/667 nm fluorescence, primary screen (AID 1120); conditions: higher = more signal;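 note: probe is a biotin-tagged antibody raised against NOTCH3 rather than NOTCH3 protein; score merges spot fluorescence near 667 nm with spot signal to noise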
# [3] = probe aNOTCH2 binding on compound microarray – biochemical, small-molecule microarray, 635/667 nm fluorescence, primary screen (AID 1121); conditions: higher = more signal;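 note: score merges feature fluorescence read at 667 nm with its signal to noise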
# [4] = biological target: Carbonic anhydrase 2 (Homo sapiens) (UniProt P00918); assay: compounds binding carbonic anhydrase 2 – biochemical, small-molecule microarray, Alexa647-labelled CAII, profiling panel (AID 1122); conditions: CAII-A647 binding fluorescence, higher = more signal
# [5] = COS7 lysate on small-molecule microarray, probe aHis, 635 nm (AID 1123); conditions: COS7 cell lysate, fluorescence, higher = more signal;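 note: z-score combines 667nm fluorescence intensity with signal-to-noise per printed compound spot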
# [6] = probe aLAP1 signal on lysate-treated microarray – cell lysate, small-molecule microarray, COS7 lysate, primary screen (AID 1124); conditions: probe aLAP1, fluorescence, higher = more signal;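 note: lysate comes from COS7 cells expressing LAP1 and is applied at 0.3 µg/mL; score merges spot fluorescence near 667 nm with signal-to-noise over triplicate slides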
# Sam68 (KHDRBS1) = assay: compounds binding KHDRBS1 protein – biochemical, small-molecule microarray, 635 nm fluorescence, primary screen (AID 1125); conditions: higher = more signal;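 note: score merges 667 nm channel intensity with signal to noise over triplicate slides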
# [7] = tested on: Chordin-like protein 2 (CHRDL2); assay: compounds binding chordin-like 2 – biochemical, small-molecule microarray, 635 nm fluorescence, primary screen (AID 1126); conditions: fluorescence 635 nm, higher = more signal;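 note: printed compound slides probed with Chrdl2 protein at 4 µg/mL for 1 h at 4 C; score merges 667 nm emission intensity with signal to noise over three replicate slides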
# [8] = biological target: Concanavalin-A (Canavalia ensiformis) (UniProt P02866); assay: compounds binding concanavalin A lectin – biochemical, small-molecule microarray, Alexa647 label, 635 nm, artefact control for SMM control protein annotation, primary screen (AID 1127); conditions: ConA-A647 binding fluorescence, higher = more signal;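 note: z combines 667 nm emission intensity with signal-to-noise across three replicate slides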
# [9] = compounds binding Alexa647 anti-His antibody – biochemical, small-molecule microarray, 635 nm fluorescence, artefact control for SMM control protein annotation, primary screen (AID 1128); conditions: higher = more signal;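 note: score merges feature fluorescence with signal-to-noise for each printed compound spot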
# [10] = tested on: Human papillomavirus type 1a E7 protein (residues 1-88); assay: HPV1a E7 small-molecule binders, primary screen, biochemical, small-molecule microarray, residues 1-88, 635 nm (AID 1129); conditions: small-molecule microarray binding, fluorescence 635 nm; higher = more signal
# [11] = biological target: Focal adhesion kinase 1 (Homo sapiens) (UniProt Q05397); assay: PTK2 protein binding on printed compound slides – biochemical, small-molecule microarray, 635/667 nm fluorescence, BSA, DTT, primary screen (AID 1130); conditions: 635 nm fluorescence, higher = more signal;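 note: composite of spot emission at 667 nm and signal to noise over triplicate slides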
# [12] = tested on: Fibrinogen (Alexa647-labelled); assay: Alexa647-fibrinogen binding to printed small molecules – biochemical, small-molecule microarray, 635/667 nm fluorescence, artefact control for SMM control-protein annotation, profiling panel (AID 1131); conditions: fibrinogen-A647 binding fluorescence, higher = more signal;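 note: z-score merges 667 nm fluorescence with per-spot signal-to-noise over triplicate slides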
# [13] = biological target: Follistatin (Homo sapiens) (UniProt P19883); assay: FST protein binding to printed compounds – biochemical, small-molecule microarray, 635/667 nm fluorescence, primary screen (AID 1132); conditions: 635 nm fluorescence, higher = more signal
# [14] = biological target: Fibroblast growth factor 2 (Homo sapiens) (UniProt P09038); assay: basic fibroblast growth factor binding to printed compounds – biochemical, small-molecule microarray, 635/667 nm fluorescence, primary screen (AID 1133); conditions: FGF2, fluorescence 635/667, higher = more signal
# [15] = JC-1 mitochondrial potential readout, lung cancer cells – cell-based, A549, JC-1 fluorescence, basal, 24 h, 100 nL, profiling panel (AID 1138); conditions: higher = more signal;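 note: A549 lung adenocarcinoma cells under basal conditions with no added stimulus; test concentration not given here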
# Lefty1 = Lefty1 protein binding to printed compounds – biochemical, small-molecule microarray, 635/667 nm fluorescence, primary screen (AID 1139); conditions: fluorescence 635/667, higher = more signal
# [16] = tested on: wheat germ agglutinin (Triticum aestivum), Alexa647-labelled; assay: Alexa647-WGA lectin binding to printed small molecules – biochemical, small-molecule microarray, 635/667 nm fluorescence, artefact control for SMM control-protein annotation, profiling panel (AID 1140); conditions: WGA-A647 binding, 635 nm fluorescence, higher = more signal;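 note: score merges 667 nm feature emission with signal to noise over triplicate slides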
# [17] = biological target: Luciferin 4-monooxygenase (Photinus pyralis) (UniProt P08659); assay: inhibition of purified Photinus pyralis luciferase – biochemical, luminescence, purified enzyme, 2006 set, primary screen (AID 1141); conditions: purified firefly luciferase, SteadyGlo luminescence, 30 min; higher = more signal, called active from +8 up or from −8 down;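 note: cell-free assay with purified firefly luciferase at 100 ng per well in PBS; test concentration not given here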
# Chain of Luciferin 4-monooxygenase (Photinus pyralis) (P08659 whole entry, looked up): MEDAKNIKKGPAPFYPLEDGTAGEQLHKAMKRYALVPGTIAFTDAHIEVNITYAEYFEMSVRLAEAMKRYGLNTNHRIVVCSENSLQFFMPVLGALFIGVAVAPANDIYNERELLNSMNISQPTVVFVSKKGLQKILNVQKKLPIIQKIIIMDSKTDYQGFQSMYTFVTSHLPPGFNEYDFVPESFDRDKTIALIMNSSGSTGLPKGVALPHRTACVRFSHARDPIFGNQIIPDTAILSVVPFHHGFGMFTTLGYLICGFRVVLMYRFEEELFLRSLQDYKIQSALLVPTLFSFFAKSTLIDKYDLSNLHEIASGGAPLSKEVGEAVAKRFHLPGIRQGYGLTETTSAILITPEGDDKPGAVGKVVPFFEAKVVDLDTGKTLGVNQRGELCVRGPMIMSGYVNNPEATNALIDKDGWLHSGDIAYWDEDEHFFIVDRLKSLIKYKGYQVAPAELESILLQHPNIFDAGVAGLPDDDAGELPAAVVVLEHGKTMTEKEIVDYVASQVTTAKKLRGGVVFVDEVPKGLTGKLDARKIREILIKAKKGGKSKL
# Chain of Follistatin (Homo sapiens) (P19883 whole entry, looked up): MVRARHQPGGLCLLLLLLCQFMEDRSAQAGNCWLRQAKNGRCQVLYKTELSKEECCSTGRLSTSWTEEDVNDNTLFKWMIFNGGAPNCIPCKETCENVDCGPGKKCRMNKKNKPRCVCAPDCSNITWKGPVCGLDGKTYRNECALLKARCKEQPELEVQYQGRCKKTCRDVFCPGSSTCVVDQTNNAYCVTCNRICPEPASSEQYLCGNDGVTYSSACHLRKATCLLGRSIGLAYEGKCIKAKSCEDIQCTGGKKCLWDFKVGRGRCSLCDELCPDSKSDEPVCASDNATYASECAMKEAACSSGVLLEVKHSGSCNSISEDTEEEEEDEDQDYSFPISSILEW
# Chain of Fibroblast growth factor 2 (Homo sapiens) (P09038 whole entry, looked up): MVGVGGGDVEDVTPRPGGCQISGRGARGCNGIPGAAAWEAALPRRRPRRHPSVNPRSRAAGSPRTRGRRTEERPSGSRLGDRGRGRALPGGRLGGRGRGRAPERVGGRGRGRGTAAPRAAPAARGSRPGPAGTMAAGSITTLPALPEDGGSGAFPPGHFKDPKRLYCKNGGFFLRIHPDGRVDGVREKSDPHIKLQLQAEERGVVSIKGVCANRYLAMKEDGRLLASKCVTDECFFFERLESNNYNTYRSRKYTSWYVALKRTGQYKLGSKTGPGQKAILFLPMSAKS
# Chain of Albumin (Bos taurus) (P02769 whole entry, looked up): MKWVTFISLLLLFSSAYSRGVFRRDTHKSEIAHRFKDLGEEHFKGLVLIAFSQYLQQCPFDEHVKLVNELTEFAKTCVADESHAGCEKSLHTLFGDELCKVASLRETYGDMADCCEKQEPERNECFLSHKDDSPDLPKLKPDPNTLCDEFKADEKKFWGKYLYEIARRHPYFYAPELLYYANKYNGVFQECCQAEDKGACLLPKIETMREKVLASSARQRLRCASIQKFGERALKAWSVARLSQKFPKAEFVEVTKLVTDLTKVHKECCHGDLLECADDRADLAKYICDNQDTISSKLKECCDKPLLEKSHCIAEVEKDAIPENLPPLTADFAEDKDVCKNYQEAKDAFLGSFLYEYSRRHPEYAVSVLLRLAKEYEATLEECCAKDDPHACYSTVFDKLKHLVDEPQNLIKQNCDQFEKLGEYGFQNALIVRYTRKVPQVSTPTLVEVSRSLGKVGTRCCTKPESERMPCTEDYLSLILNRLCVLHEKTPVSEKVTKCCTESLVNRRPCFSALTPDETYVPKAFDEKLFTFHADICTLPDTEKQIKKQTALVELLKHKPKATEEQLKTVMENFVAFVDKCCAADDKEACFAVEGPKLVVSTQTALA
# Chain of Focal adhesion kinase 1 (Homo sapiens) (Q05397 whole entry, looked up): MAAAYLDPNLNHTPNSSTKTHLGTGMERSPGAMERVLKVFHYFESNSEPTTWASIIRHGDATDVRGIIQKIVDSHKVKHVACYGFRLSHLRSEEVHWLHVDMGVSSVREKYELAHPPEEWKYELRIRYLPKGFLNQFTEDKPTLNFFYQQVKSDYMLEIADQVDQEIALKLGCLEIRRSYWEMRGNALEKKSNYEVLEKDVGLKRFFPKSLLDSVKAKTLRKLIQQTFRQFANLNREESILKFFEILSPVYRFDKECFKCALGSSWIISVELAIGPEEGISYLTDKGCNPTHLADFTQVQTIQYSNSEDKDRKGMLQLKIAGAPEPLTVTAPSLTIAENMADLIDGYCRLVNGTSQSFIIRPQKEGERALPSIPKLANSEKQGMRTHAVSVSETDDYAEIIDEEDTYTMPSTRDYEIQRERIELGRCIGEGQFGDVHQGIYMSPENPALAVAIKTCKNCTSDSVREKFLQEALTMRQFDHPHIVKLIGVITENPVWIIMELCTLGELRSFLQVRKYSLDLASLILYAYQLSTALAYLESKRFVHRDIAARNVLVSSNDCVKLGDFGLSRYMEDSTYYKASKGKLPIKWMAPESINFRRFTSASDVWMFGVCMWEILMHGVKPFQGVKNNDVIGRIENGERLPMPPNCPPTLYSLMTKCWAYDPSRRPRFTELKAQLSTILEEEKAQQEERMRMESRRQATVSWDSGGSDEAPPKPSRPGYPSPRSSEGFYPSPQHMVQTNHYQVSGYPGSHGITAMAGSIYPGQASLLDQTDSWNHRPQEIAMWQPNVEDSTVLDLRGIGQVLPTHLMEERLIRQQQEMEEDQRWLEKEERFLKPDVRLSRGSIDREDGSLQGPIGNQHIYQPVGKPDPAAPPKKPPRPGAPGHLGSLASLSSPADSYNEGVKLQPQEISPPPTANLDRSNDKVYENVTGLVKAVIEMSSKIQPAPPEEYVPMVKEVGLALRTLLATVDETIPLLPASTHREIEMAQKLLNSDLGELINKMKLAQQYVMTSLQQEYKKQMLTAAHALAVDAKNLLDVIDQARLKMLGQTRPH
# Chain of Concanavalin-A (Canavalia ensiformis) (P02866 whole entry, looked up): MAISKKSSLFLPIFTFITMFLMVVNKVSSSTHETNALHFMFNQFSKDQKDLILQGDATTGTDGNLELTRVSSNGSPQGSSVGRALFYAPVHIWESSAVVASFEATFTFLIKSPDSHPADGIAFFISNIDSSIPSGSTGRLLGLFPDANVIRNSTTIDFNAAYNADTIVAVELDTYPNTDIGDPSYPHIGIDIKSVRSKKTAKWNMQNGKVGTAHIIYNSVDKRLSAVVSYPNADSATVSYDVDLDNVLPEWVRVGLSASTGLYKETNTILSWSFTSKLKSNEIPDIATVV
SMILES,composite z-score (Albumin (Bos taurus)),composite Z-score [1],composite z-score [2],composite z-score [3],composite z-score [4],composite z-score [5],composite z-score [6],composite z-score (Sam68 (KHDRBS1)),composite z-score [7],composite z-score [8],composite z-score [9],composite z-score [10],composite z-score [11],composite z-score [12],composite z-score [13],composite z-score [14],z-score [15],composite z-score (Lefty1),composite z-score [16],z-score [17]
COc1ccc([Si](C)(C)[C@@H]2[C@@H](CC(=O)N3CCC[C@H]3CO)O[C@]3(C(=O)N(c4ccccc4)c4ccccc43)[C@H]2C)cc1,0.569,0.723 (inactive),-0.0377,-0.147,0.575,1.12,0.237,1.3,0.553,0.894,0.806,1.22,0.472,0.94,1.1,0.642,-0.228,1.01,0.2,0.659 (inactive)
CCOC(=O)C[C@H]1[C@H](OC(=O)c2ccc(C(=O)c3ccccc3)cc2)[C@@H](NC(=O)c2ccccc2)c2cc(OCCCO)ccc2N1C(=O)c1ccc2ccccc2n1,0.783,-0.386 (inactive),0.0561,-0.0187,0.418,1.53,0.612,1.33,-0.284,1.05,1.03,1.06,0.281,0.788,-0.0746,-0.268,0.586,0.536,0.324,-0.417 (inactive)
CC(=O)n1cc(C(O)C2C=CC3C(=O)N(c4ccccc4)C(=O)C3N2Nc2ccc([N+](=O)[O-])cc2)c2ccccc21 (stereo not given),0.932,0.406 (inactive),0.0159,0.386,0.778,2.22,1.33,1.34,-1.4,0.823,3.33,0.981,0.457,0.916,0.347,-0.105,-1.02,-0.719,1.45,1.08 (inactive)
COCCOC(=O)N1C(=O)[C@@]2(c3cc(C#CC4(O)CCCCCC4)ccc31)[C@H](c1ccccc1OCCO)N1[C@H](c3ccccc3)[C@H](c3ccccc3)OC(=O)[C@H]1[C@@H]2C(=O)N1CCN(c2ncccn2)CC1,0.781,-0.291 (inactive),-0.0313,-0.0432,0.596,1.12,0.384,1.29,0.336,1.09,0.701,1.05,0.782,0.662,1.19,0.846,-1.13,0.702,0.764,-1.04 (inactive)
C=CCC(OC(C)=O)[C@@H]1[C@@H](N(Cc2ccc(-c3ccccc3)cc2)C(=O)c2ccc(-c3ccccc3)cc2)c2cc(OCCCO)ccc2N1C(=O)Cc1ccc2ccccc2c1 (stereo not given in full),0.108,-0.316 (inactive),-0.0057,-0.213,0.002,0.522,-0.0155,0.621,0.156,-0.288,1.13,-0.0959,-0.0802,0.51,0.456,-0.275,0.857,0.211,0.0685,-0.785 (inactive)
CC(CO)N1C(=O)[C@@H]2C3C(=O)OCCC/C=C\[C@H]3OC23C=CCN(C(C)(C)C)C(=O)[C@@H]13 (stereo not given in full),-0.757,-0.483 (inactive),-0.103,-0.167,0.872,0.295,0.198,-0.0677,-0.184,0.0099,-0.286,-0.615,-0.05,-0.47,0.122,-0.0209,-0.0344,0.476,-0.452,-0.562 (inactive)
CCOC(=O)C[C@H]1[C@H](OC(=O)c2ccc(C(=O)c3ccccc3)cc2)[C@@H](NC(=O)c2ccccc2)c2cc(OCCCO)ccc2N1C(=O)Cc1ccc(OC)cc1,0.346,0.713 (inactive),0.0242,-0.0624,0.0172,0.445,-0.171,0.226,0.0542,0.163,-0.239,-0.158,0.0147,0.204,0.0257,-0.358,2.33,0.545,-0.0653,-0.863 (inactive)
